Compound activity: PubChem, National Center for Advancing Translational Sciences (NCATS)
PLK1 PBD inh: PLK1 (human) polo-box domain binding inhibition. Potency, µM, for inactives: max response, negative = inhibition, actives largely listed as inhibitors. AID 720504. P53350. Plk1 PBD binding of FITC phosphopeptide, fluorescence polarization. 2.8% of 360,000 active; further: potency means the concentration at half of the fitted maximal effect; series mostly up to about 57 µM; on the % scale 0 is the no-effect control and ±100 the full control effect; nearly all actives have a fitted effect of over 65% in size
G9a inh: inhibitors of human histone lysine methyltransferase G9a; Q96KQ7; AID 504332; 8.8% of 350,000 active; Potency, µM (highest dose often 102 µM), without a hit: at the highest dose activity, negative = inhibition, actives largely listed as inhibitors; G9a H3K9 monomethylation, AlphaScreen, 2 h; further: potency means the concentration at half of the fitted maximal effect; on the % scale 0 is the no-effect control and ±100 the full control effect; nearly all actives have a fitted effect of over 75% in size
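Using a bead-based AlphaScreen, monomethylated H3K9 product from 2 h room-temperature reactions (G9a 20 nM, peptide 500 nM, SAM 20 uM) was detected with 0.5 ug/mL rabbit anti-H3K9me1 antibody.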
CCT chaperon mod: modulators of cytosolic chaperonin (CCT/TRiC) activity; purified chaperonin ATPase assay, HTRF ADP detection, 30 min; 0.3% of 360,000 active; activity change, % (concentration not given with the values), hits read low; in the data active means activity change below about -30%; further: on the % scale 0 is the no-effect control and ±100 the full control effect
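Enzyme 40 or 20 nM (batch-dependent) in Tris pH 7.4/KCl/MgCl2/DTT; cpd 76 uM single point; ATP 10 uM; 30 min 37 °C; Transcreener ADP HTRF detection, 30 min RT; ratio 665/615.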
VDR inh: blocks the human vitamin D receptor; P11473; 0.93% of 400,000 active; Potency, µM, without a hit: max response, negative = inhibition, hits mostly inhibitors; VDR-SRC2-3 peptide fluorescence polarization, 2 h; further: potency means the concentration at half of the fitted maximal effect; on the % scale 0 is the no-effect control and ±100 the full control effect
Target sequence (P11473 whole entry, looked up): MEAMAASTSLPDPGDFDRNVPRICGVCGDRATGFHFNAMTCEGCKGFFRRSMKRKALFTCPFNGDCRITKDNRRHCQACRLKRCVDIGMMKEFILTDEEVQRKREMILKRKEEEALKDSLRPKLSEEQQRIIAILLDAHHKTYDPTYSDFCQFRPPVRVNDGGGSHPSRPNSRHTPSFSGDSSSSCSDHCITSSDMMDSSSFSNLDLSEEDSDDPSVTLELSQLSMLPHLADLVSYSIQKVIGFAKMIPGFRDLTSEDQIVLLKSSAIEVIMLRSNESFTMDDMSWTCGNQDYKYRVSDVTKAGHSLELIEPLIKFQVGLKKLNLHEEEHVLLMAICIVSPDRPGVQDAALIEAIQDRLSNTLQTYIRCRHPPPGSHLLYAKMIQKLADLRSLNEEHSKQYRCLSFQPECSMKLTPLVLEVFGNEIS
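Signal is fluorescence polarization, reporting how far test compounds block the interaction of VDR with the SRC2-3 coregulator peptide after a 2 h room-temperature incubation.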
MmCpn inh: inhibitors of Methanococcus maripaludis chaperonin TRiC (MmCpn); 0.031% of 330,000 active; purified Mm-Cpn ATPase, ADP Transcreener TR-FRET; Potency, µM (titrated, usually from 76.9 µM), inactives show at the highest dose activity, negative = inhibition, usual class: inhibitors; further: potency means the concentration at half of the fitted maximal effect; on the % scale 0 is the no-effect control and ±100 the full control effect; nearly all actives have a fitted effect of over 80% in size
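TR-FRET (320 nm excitation; 590 and 665 nm emission) reports ADP made from 10 uM ATP by 25 nM enzyme; compounds were preincubated 10 min, reaction run 30 min, both at 37°C.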
Sfp inh: blocks B. subtilis Sfp PPTase activity; Biochemical Sfp PPTase activity, qHTS; Potency, µM, for inactives: largest response in the series, negative = inhibition, actives largely listed as inhibitors; 3.5% of 310,000 active; AID 1490;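 further: the enzyme is Sfp with the accession as filed and its product quenches rhodamine fluorescence; potency means the concentration at half of the fitted maximal effect; 0% = enzyme reaction without inhibitor and -100% = no enzyme wells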
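Fluorescence-quenching assay: 15 nM Sfp-PPTase preincubated 15 min at room temperature with compound, then 5 uM rhodamine-CoA and 12.5 uM BHQ-2-labelled YbbR peptide added. Fluorescence (ex 525/em 598 nm) read at start and after 30 min; difference gives rate.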
USP1-UAF1 confirm: USP1-UAF1 deubiquitinase inhibition validated; shares compounds with VDR inh; Ub-Rhodamine cleavage, fluorescence kinetic read; Potency, µM (titrated, usually from 56.8 µM), for inactives: at the highest dose activity change, negative = inhibition, actives largely listed as inhibitors; 50% of 50 active; AID 540327
VDR inh confirm: inhibits human vitamin D receptor, primary hit validation; VDR-coactivator inhibition assay, qHTS confirmation; AID 602199; Potency, µM, actives largely listed as inhibitors; 89% of 840 active; shares compounds with VDR inh; further: potency means the concentration at half of the fitted maximal effect
VDR FP: confirmation of human VDR-coactivator binding inhibitors, fluorescein label. shares compounds with VDR inh. VDR-coactivator binding, fluorescein fluorescence polarization. Potency, µM (highest dose often 57.1 µM), for the others: top-dose activity change, negative = inhibition, most hits filed as inhibitors. 48% of 840 active. AID 602200; further: potency means the concentration at half of the fitted maximal effect
VDR bla reporter: VDR (human) inhibition, cell-based beta-lactamase validation; shares compounds with VDR inh; VDR beta-lactamase reporter cells, FRET ratio; cells co-treated with VDR agonist LG190178; Potency, µM (titrated, usually from 46.1 µM), for inactives: at the top dose activity change, negative = inhibition, most hits filed as inhibitors; 23% of 840 active; further: potency means the concentration at half of the fitted maximal effect; on the % scale 0 is the no-effect control and ±100 the full control effect
VDR cytotox: cytotoxic in counter-screen for VDR inhibitors; shares compounds with VDR inh; cytotoxicity counter-screen, cell viability, qHTS; Potency, µM (top dose mostly 48.3 µM), for the others: top-dose activity change, negative = cytotoxicity, actives largely listed as cytotoxic; 18% of 840 active;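 further: potency means the concentration at half of the fitted maximal effect; plate controls were DMSO for no effect and high-concentration cycloheximide for full effect; nearly all actives have a fitted effect of over 75% in size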
Numbers without * were called inactive; ? = inconclusive; . = no result given; ! = repeats disagree; [ ] = another dose, or the depositor's remark. Rows were chosen to be rich in hits. Some 10% of all compounds tested hit in one or more screens of this group. Unless noted, the call rests on the fitted dose curve; in most records, active means well fitted curve in the direction sought with a large enough effect; inconclusive means small, poorly fitted or top-dose-only effect, or another doubt; inactive means no such curve, though single readings can be large; an effect the other way counts as inactive or inconclusive.

SMILES	PLK1 PBD inh	G9a inh	CCT chaperon mod	VDR inh	MmCpn inh	Sfp inh	VDR inh confirm	VDR FP	VDR bla reporter	VDR cytotox	others
O=C(Nc1ccc2ccccc2c1)c1nc(S(=O)(=O)Cc2ccccc2F)ncc1Cl	.	.	.	.	.	.	3.5*	3.5µM*	18µM*	19µM*
Cc1nc2ccc(N=NN(C)C)cc2[nH]1	-12%	.	0	50µM*	0%	?	21*	?	7%	?
Cc1oc2ccc(O)c(CN(C)Cc3ccccc3)c2c1C(=O)Nc1cccc(Cl)c1C	.	-1%[59 µM]	.	1%	.	.	.	.	.	.
O=c1[nH]c(/C=C/c2cccc([N+](=O)[O-])c2)c([N+](=O)[O-])c(=O)[nH]1	-5%	79µM*	-6	28µM*	1%	-19%	12*	7.1µM*	24%	?
CCOC(=O)c1sc(NC(=O)CSc2nnc(Cc3ccccc3)o2)c(C#N)c1C	1.7µM*	?	-1	13µM*	-1%	3.2µM*	3*	?	73%	-2%
O=c1[nH]c(/C=C/c2cccnc2)c([N+](=O)[O-])c(=O)[nH]1	-5%	-6%	0	-15%	?	1%	.	.	.	.
CCc1ccc(NC(=O)Cn2cc(S(=O)(=O)N3CCCC3)c(S(=O)(=O)N3CCCC3)c2)cc1	.	-2%[59 µM]	.	6%	.	.	.	.	.	.
CS(=O)(=O)c1ncc(Cl)c(C(=O)Nc2ccc(OC(F)F)cc2)n1	24µM*	28µM*	2	10µM*	1%	?	8.4*	8.9µM*	?	13µM*
COc1ccccc1C1=NNC(=Nc2cccc(S(=O)(=O)N(C)C)c2)SC1	-19%	16µM*	-1	?	1%	-93%	?	?	2%	?
Cc1ccc(S(=O)(=O)N2CCCC(c3nc4c(nnn4Cc4ccc(OC(F)(F)F)cc4)c(=O)[nH]3)C2)cc1 (stereo not given)	.	-27%[59 µM]	.	4%	.	.	.	.	.	.
Cc1cc(S(=O)(=O)c2ccc([N+](=O)[O-])cn2)ccc1Br	?	.	1	?	.	.	2.2*	2.5µM*	7.3µM*	?
O=c1[nH]c(/C=C/c2ccccc2)c([N+](=O)[O-])c(=O)[nH]1	-21%	-45%	-24	22µM*	-2%	0%	24*	?	2%	26%
Cc1cccc(CS(=O)(=O)c2ncc(Cl)c(C(=O)Nc3c(C)cccc3C)n2)c1	19µM*	35µM*	2	22µM*	1%	-24%	6.7*	?	15µM*	?
COc1ccc(-n2c(NC(=O)c3ccc(Br)o3)c(C#N)c3nc4ccccc4nc32)cc1	.	10%[59 µM]	.	.	-3%	-28%	.	.	.	.
Cc1ccc2[nH]c(=O)c(CN(Cc3ccc4c(c3)OCO4)Cc3nnnn3Cc3ccco3)cc2c1	-12%	?	-6	8%	-3%	-9%	.	.	.	.
CC1CCC2C(=O)OC(CN3C(=O)c4ccccc4C3=O)CN2C1c1ccc(Br)cc1 (stereo not given)	.	.	.	.	.	8%	.	.	.	.
O=C1ON=C(c2ccccc2)/C1=C/c1ccccc1	5.3µM*	45µM*	0	45µM*	2%	45µM*	19*	6.3µM*	27%	-15%
Cc1c(CCOC(=O)c2ccc(Cl)cc2Cl)sc[n+]1CC(=O)c1ccccc1	-4%	.	2	-2%	1%	.	.	.	.	.
